Here are results for 30 compounds from PubChem BioAssay (EPA / NIEHS).

Activity calls are given as the source filed them. The calls were made as follows: active = hit-call score of the fitted dose curve at least 0.9, where 1 is the maximum; inactive = score below 0.9.

Experiment [1] in a line: ATG_GLI_CIS: Attagene CIS-FACTORIAL HepG2 Assay for human Zinc Finger Protein GLI1 (AID 2282945). As to conditions: HepG2, Attagene cis-factorial reporter mRNA, GLI element; actives raise or lower the signal. The procedure, abridged: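 Transiently transfected HepG2 cells report endogenous transcription factor activity via cis-element-driven reporter units. After 24 h compound exposure, reporter mRNA was measured by RT-PCR with capillary electrophoresis; bidirectional fitting against DMSO baseline.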

Experiment [2] can be described thus: ATG_GRE_CIS: Attagene CIS-FACTORIAL HepG2 Assay for human Glucocorticoid Response Elements (GRE) (AID 2282947). Conditions: HepG2 GRE cis-reporter, Attagene multiplex mRNA; actives raise or lower the signal. The procedure, abridged: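 Fluorescence intensity of reporter-specific cDNA fragments, separated by capillary electrophoresis, provides the signal. Constructs carry cis-regulating promoters in transiently transfected HepG2 liver cells; 24 h incubation; fitting is bidirectional against DMSO.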

The nature of experiment [3]: ATG_ISRE_CIS: Attagene CIS-FACTORIAL HepG2 Assay for human Interferon Regulatory Factor 1 (IRF1) binding to an Interferon-Stimulated Response Element (ISRE) (AID 2282948). Conditions: HepG2 ISRE cis-reporter (Attagene), mRNA transcription readout; actives raise or lower the signal. A digest of the protocol:
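Read-out: fluorescent RT-PCR products resolved by capillary electrophoresis, reporting endogenous transcription factor activity via ISRE-driven reporter mRNA in transfected HepG2 cells dosed for 24 h; gain or loss fitted relative to DMSO.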

Experiment [4] is described as follows: ATG_M_32_CIS: Attagene CIS-FACTORIAL HepG2 Assay for M32 Transcription Factor (Internal Marker) (AID 2282949).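 Also: background control marker of the multiplexed CIS panel rather than a real target.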 As to conditions: HepG2 Attagene cis-factorial M32 reporter, mRNA; actives raise or lower the signal. The procedure, abridged:
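HepG2 transfectants (cis-regulated reporter transcription units) dosed 24 h. Reporter mRNA by RT-PCR plus CE, analysed as gain or loss relative to DMSO.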

Experiment [5] is described as follows: ATG_M_06_CIS: Attagene CIS-FACTORIAL HepG2 Assay for M06 Transcription Factor (Internal Marker) (AID 2282950). As to conditions: HepG2 Attagene CIS-FACTORIAL M06 internal marker reporter; actives raise or lower the signal. A digest of the protocol: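 Fluorescence-labelled RT-PCR products from cis-promoter reporter units, cut with HpaI and resolved by capillary electrophoresis, give the signal. Cells are human HepG2, dosed for 24 h. Serves as background control, fitted relative to DMSO.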

Experiment [6] addresses Hypoxia-inducible factor 1-alpha (Homo sapiens) (UniProt Q16665). As to the kind of experiment: ATG_HIF1a_CIS: Attagene CIS-FACTORIAL HepG2 Assay for human Hypoxia Inducible Factor 1 (HIF1A) (AID 2282951). Conditions: HepG2 Attagene cis-factorial HIF1a reporter transcription; actives raise or lower the signal. A digest of the protocol: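 Activity is fitted in both directions relative to DMSO. Reporter transcripts are read by RT-PCR, fluorescent primer extension and capillary electrophoresis after 24 h chemical treatment. The cells are HepG2 carrying transiently transfected cis-element-driven reporter units responding to endogenous factors.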

Experiment [7] has as its target Hepatocyte nuclear factor 6 (Homo sapiens) (UniProt Q9UBC0). As to the kind of experiment: ATG_HNF6_CIS: Attagene CIS-FACTORIAL HepG2 Assay for human Hepatocyte Nuclear Factor 6 (HNF6) (AID 2282952). Conditions: HepG2 Attagene cis-factorial HNF6 reporter transcription; actives raise or lower the signal. The procedure, abridged: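 First, HepG2 cells were transfected with the multiplexed cis reporter library and dosed with chemical for 24 h. Next, RNA was reverse-transcribed, PCR-amplified and fluorescently labelled. Finally, HpaI-digested fragments were read by capillary electrophoresis.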

Experiment [8] concerns the target Heat shock factor protein 1 (Homo sapiens) (UniProt Q00613). As to the kind of experiment: ATG_HSE_CIS: Attagene CIS-FACTORIAL HepG2 Assay for human Heat Shock Transcription Factor 1 (HSE) (AID 2282953). Conditions: HepG2 HSE cis-reporter, Attagene RNA transcription; actives raise or lower the signal. A digest of the protocol: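 After a 24 h incubation with test chemical, transfected HepG2 cells were harvested for RNA; reporter transcripts were measured by RT-PCR and capillary electrophoresis. Values reflect gain or loss of signal relative to DMSO.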

Experiment [9] can be described thus: ATG_MRE_CIS: Attagene CIS-FACTORIAL HepG2 Assay for human Metal Responsive Element (MRE) (AID 2282954). Conditions: HepG2 MRE cis-reporter transcription, Attagene multiplex; actives raise or lower the signal. The procedure, abridged: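 Measured here is mRNA induction from an MRE cis-element reporter in HepG2 after 24 h, quantified by fluorescence of labelled RT-PCR products on capillary electrophoresis; gain- and loss-of-signal fits use DMSO as baseline.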

Experiment [10] has as its target Bile acid receptor (Homo sapiens) (UniProt Q96RI1). As to the kind of experiment: ATG_IR1_CIS: Attagene CIS-FACTORIAL HepG2 Assay for human Nuclear Receptor Subfamily 1 Group H Member 4 (NR1H4), IR1 submotif (AID 2282946). Conditions: IR1 reporter transcription, actives raise or lower the signal. A digest of the protocol:
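Fluorescence of capillary-separated, HpaI-digested RT-PCR reporter products gave IR1-element mRNA induction in HepG2 cells 24 h after dosing. Endogenous transcription factors drove the cis-regulated reporters; activity was fitted bidirectionally against DMSO.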

Broadly, the AC50 is the midpoint of the concentration-response curve, whichever way the signal moves.

Sequence of Bile acid receptor (Homo sapiens) (Q96RI1 whole entry, looked up): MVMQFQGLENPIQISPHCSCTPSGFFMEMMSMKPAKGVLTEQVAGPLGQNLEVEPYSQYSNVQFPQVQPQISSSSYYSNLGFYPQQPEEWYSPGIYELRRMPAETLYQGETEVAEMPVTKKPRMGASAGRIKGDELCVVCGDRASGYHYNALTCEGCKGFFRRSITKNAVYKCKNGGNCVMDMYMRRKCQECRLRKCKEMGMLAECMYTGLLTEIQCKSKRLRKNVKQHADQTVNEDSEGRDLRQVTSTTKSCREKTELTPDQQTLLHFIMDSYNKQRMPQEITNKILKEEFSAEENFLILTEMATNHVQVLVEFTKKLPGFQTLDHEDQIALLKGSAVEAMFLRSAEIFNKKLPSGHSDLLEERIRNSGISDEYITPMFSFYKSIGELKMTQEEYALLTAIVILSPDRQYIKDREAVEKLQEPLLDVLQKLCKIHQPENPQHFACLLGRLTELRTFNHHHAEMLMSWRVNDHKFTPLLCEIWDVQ
Sequence of Hepatocyte nuclear factor 6 (Homo sapiens) (Q9UBC0 whole entry, looked up, the tested form may be a part): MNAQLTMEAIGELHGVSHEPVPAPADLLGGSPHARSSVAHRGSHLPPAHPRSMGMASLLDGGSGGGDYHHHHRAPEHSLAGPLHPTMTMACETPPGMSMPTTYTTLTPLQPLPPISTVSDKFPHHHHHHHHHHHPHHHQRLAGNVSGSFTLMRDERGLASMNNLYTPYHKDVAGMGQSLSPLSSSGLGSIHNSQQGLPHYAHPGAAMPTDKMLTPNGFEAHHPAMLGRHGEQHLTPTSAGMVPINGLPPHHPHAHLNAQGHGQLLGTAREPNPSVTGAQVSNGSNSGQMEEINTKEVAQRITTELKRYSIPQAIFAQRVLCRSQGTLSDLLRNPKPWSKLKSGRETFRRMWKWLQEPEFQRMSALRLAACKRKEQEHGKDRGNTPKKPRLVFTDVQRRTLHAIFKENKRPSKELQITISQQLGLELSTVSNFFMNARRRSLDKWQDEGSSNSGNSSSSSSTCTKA
Sequence of Heat shock factor protein 1 (Homo sapiens) (Q00613 whole entry, looked up): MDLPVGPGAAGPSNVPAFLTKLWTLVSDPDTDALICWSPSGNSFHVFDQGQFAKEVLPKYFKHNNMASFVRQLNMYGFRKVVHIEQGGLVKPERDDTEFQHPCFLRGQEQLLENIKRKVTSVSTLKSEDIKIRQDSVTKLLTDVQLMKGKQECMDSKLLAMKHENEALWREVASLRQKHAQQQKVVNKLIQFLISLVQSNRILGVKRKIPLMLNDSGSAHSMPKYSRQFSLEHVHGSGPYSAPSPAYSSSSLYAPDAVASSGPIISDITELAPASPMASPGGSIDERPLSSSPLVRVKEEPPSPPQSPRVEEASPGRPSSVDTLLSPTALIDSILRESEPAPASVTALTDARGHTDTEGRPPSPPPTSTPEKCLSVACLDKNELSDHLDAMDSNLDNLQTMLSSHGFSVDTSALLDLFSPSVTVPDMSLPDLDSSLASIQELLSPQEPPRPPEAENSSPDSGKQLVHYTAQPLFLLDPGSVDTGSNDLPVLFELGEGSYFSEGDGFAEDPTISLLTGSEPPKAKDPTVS
Sequence of Hypoxia-inducible factor 1-alpha (Homo sapiens) (Q16665 whole entry, looked up): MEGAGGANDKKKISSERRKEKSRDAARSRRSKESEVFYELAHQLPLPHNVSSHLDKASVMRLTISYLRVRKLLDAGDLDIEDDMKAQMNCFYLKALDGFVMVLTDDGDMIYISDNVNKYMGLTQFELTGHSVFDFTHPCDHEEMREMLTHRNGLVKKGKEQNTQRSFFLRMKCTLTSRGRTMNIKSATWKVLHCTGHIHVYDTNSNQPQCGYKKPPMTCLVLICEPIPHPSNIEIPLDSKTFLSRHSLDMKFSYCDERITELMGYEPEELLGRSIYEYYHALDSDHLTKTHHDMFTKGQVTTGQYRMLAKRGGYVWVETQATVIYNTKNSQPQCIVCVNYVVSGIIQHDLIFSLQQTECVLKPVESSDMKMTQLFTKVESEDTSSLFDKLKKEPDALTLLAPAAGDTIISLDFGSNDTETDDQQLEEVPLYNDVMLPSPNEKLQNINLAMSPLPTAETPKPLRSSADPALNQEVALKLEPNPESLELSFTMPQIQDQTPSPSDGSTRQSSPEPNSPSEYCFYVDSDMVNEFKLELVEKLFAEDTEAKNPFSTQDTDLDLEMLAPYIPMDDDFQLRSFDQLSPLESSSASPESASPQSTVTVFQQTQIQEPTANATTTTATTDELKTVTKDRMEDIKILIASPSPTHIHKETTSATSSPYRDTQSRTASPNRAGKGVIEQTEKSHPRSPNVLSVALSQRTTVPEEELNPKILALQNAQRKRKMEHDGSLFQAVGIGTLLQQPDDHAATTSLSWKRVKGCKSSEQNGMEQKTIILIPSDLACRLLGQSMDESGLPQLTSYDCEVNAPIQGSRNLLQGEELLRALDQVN

Take `O=C1c2ccccc2C(=O)c2cc(S(=O)(=O)O)ccc21`: the compound was classed as inactive in experiment [1], in experiment [2], in experiment [3], in experiment [4], in [5] and in experiment [6]. In addition, the compound was classed as inactive in experiment [7], in experiment [8] and in experiment [9].

As for `O=C(O)CCCC(=O)O`, the outcome in experiment [1], in experiment [2], in experiment [3], in experiment [4], in experiment [5] and in [6] was inactive. The outcome in experiment [7] and in experiment [8] was inactive.

For `CCc1cccc(C)c1N(C(=O)CS(=O)(=O)O)C(C)COC` (stereo not drawn), the outcome in [1], in experiment [2], in experiment [3], in experiment [4], in experiment [5] and in experiment [6] was inactive. Moreover, the outcome in [7] and in experiment [8] was inactive.

As for `C=C[C@@]1(C)CC(=O)[C@]2(O)[C@@]3(C)[C@@H](O)CCC(C)(C)[C@@H]3[C@H](O)[C@H](OC(C)=O)[C@@]2(C)O1`, the outcome in experiment [1], in experiment [2], in experiment [3], in [4], in experiment [5] and in experiment [6] was inactive. Also, the outcome in experiment [7] and in experiment [8] was inactive.

Turning to `CC(C)c1cc(C(C)C)cc(C(C)C)c1`, the figures for the half-maximal activity concentration (AC50) in experiment [1], in experiment [3] and in experiment [4] were 146 µM (active), 176 µM (active) and 162 µM (active), respectively. Also, the outcome in experiment [2], in [5], in experiment [6], in [7], in experiment [8] and in [9] was inactive.

For the compound `C=C(C)C1CC=C(C)C(OC(C)=O)C1` (stereo not drawn), the compound was classed as inactive in experiment [1], in [2], in experiment [3], in experiment [4], in experiment [5] and in experiment [6]. In addition, the outcome in [7], in experiment [8] and in [9] was inactive.

Take `CCCCCCCCCCCCC`: the outcome in experiment [1], in [2], in [3], in [4], in experiment [5] and in experiment [6] was inactive. In addition, the compound was called inactive in experiment [7] and in experiment [8].

For the compound `CC(CC(C)C)=NO`, the compound was called inactive in [1], in experiment [2], in experiment [3], in experiment [4], in experiment [5] and in experiment [6]. Also, the compound was called inactive in [7] and in [8].

As for `Clc1cc(Cl)c(Cl)c(Cl)c1Cl`, the call in [1], in [2], in [3], in [4], in [5] and in experiment [7] was inactive. For the same compound, the outcome in experiment [8] was inactive. In addition, in experiment [6], the half-maximal activity concentration (AC50) was 27.7 µM (active).

`O=C1CCCCCCCCCCC1`: the compound was called inactive in experiment [1], in experiment [2], in experiment [3], in experiment [4], in experiment [5] and in [6]. The outcome in [7] and in [8] was inactive.

With `Nc1ccc(O)c([N+](=O)[O-])c1`, the call in [1], in experiment [2], in [3], in experiment [4], in [5] and in experiment [6] was inactive. For the same compound, the compound was classed as inactive in [7] and in experiment [8].

Regarding `C=Cc1ccc(OC(C)=O)cc1`, the outcome in experiment [1], in experiment [2], in experiment [3], in experiment [4], in [5] and in experiment [6] was inactive. Further, the compound was classed as inactive in [7] and in experiment [8].

`C=C[Si](OCCOC)(OCCOC)OCCOC`: the compound was called inactive in experiment [1], in experiment [2], in experiment [3], in [4], in [5] and in experiment [6]. Further, the call in [7], in experiment [8] and in experiment [9] was inactive.

As for `CC(=O)OCc1ccccc1`, the call in experiment [1], in [2], in experiment [3], in experiment [4], in [5] and in experiment [6] was inactive. Besides, the compound was classed as inactive in [7], in [8] and in experiment [9].

Regarding `CC(=O)/C=C/C1C(C)=CCCC1(C)C` (stereo not drawn), the call in experiment [1], in experiment [10], in experiment [3], in [4], in experiment [6] and in [7] was inactive. For the same compound, the result in [8] and in experiment [9] was inactive.

For `CC(=O)OC1CCCCC1C(C)(C)C` (stereo not drawn), the compound was called inactive in [1], in [2], in [3], in experiment [4], in experiment [5] and in experiment [6]. In addition, the compound was called inactive in [7] and in experiment [8].

Regarding `Oc1ccc(/C=C/c2cc(O)cc(O)c2)cc1`, the compound was called inactive in experiment [1], in experiment [10], in experiment [4], in experiment [5], in experiment [7] and in experiment [8].

For `O=C(Oc1ccccc1)c1ccccc1O`, the compound was called inactive in [1], in experiment [2], in experiment [3], in experiment [4], in [5] and in experiment [6]. For the same compound, the compound was classed as inactive in [7] and in experiment [8].

Regarding `Oc1ccc(-c2ccccc2)c(Cl)c1`, the result in [1], in experiment [2], in [3], in experiment [4], in [5] and in experiment [7] was inactive. Moreover, the compound was classed as inactive in experiment [8]. For the same compound, the AC50 in experiment [6] was 8.12 µM (active); in experiment [9] it was 52.9 µM (active).

For the compound `Nc1nc(N)nc(-c2ccccc2)n1`, the result in experiment [1], in [2], in [3], in [4], in experiment [5] and in experiment [6] was inactive. For the same compound, the call in [7], in experiment [8] and in experiment [9] was inactive.

With `CN(C)Cc1cc(CN(C)C)c(O)c(CN(C)C)c1`, the result in experiment [1], in [2], in experiment [3], in experiment [4], in experiment [5] and in experiment [6] was inactive. For the same compound, the result in experiment [7] and in experiment [8] was inactive.

As for `CC1CC(=O)CC(C)(C)C1` (stereo not drawn), the outcome in experiment [1], in [2], in [3], in [4], in [5] and in experiment [6] was inactive. In addition, the compound was classed as inactive in experiment [7], in [8] and in experiment [9].

On to `CCCCCC[C@@H](O)C/C=C\CCCCCCCC(=O)OCC(O)CO` (stereo partly drawn), for which the AC50 in experiment [1] is 143 µM (active); in experiment [2], 149 µM (active); in [4] it was 160 µM (active); in experiment [6] it was 67.2 µM (active); in experiment [8], 184 µM (active). The result in experiment [3], in experiment [5] and in experiment [7] was inactive.

For the compound `CCCCCCOC(=O)CCCCC(=O)OCCCCCC`, the result in experiment [1], in experiment [10], in [4], in [5], in experiment [6] and in [7] was inactive. The compound was called inactive in [8] and in experiment [9].

Turning to `CCCCC(CC)COC(=O)/C=C/c1ccc(OC)cc1` (stereo not drawn), the compound was classed as inactive in experiment [1], in experiment [2], in experiment [3], in experiment [4], in experiment [5] and in [6]. The call in [7] and in experiment [8] was inactive.

For `C=C(C)C(=O)OCCOC(=O)C(=C)C`, the compound was called inactive in [1], in [2], in experiment [3], in experiment [4], in experiment [5] and in experiment [6]. Moreover, the compound was classed as inactive in experiment [7], in [8] and in [9].

As for `C=CCCCCCCCCC=O`, the compound was classed as inactive in [1], in experiment [2], in [3], in experiment [4], in experiment [5] and in experiment [6]. The result in experiment [7], in [8] and in [9] was inactive.

As to `CCCCC(CC)COS(=O)(=O)O` (stereo not drawn), the call in experiment [1], in [10], in experiment [4], in [5], in [6] and in [7] was inactive. Further, the call in experiment [8] and in experiment [9] was inactive.

For the compound `CC1=CP(=O)(c2ccccc2)CC1` (stereo not drawn), the compound was called inactive in experiment [1], in [2], in experiment [3], in experiment [4], in [5] and in experiment [6]. The call in [7] and in [8] was inactive.

As for `CC(CC=O)CC(C)(C)C` (stereo not drawn), the compound was called inactive in experiment [1], in experiment [10], in [3], in experiment [4], in experiment [6] and in experiment [7]. Moreover, the outcome in experiment [8] and in experiment [9] was inactive.
